Compound activity as filed in PubChem.
aSyn 5UTR act – Activators via SNCA 5'UTR binding, MLPCN. 300,000 compounds, 7.1% hits. activity score, % (tested at 7.5 µM), hits read low. alpha-synuclein 5'UTR reporter, activators screen; in the data active means activity score below about -60%
* hit, by the source's call. A selection follows.

`CC(=Nc1ccc(Br)cc1)c1sc2ccccc2c1O` gave aSyn 5UTR act -125*.
O=C(N/N=C/C(Cl)=C/c1ccccc1)c1ccccc1F was read as aSyn 5UTR act -192*.
`COC(=O)c1ccc2nc(-c3cccc(N)c3)cn2c1` gave aSyn 5UTR act 61.
CCC(=O)Nc1cccc(C(=O)/C=C/c2ccccc2)c1 was read as aSyn 5UTR act -208*.
For Cn1cc(C(=O)Nc2ccc(Cl)c(Cl)c2)cn1 the results were aSyn 5UTR act -85*.
For Cc1ccc(S(=O)(=O)n2nc(-c3ccc(Cl)cc3)nc2NCc2ccco2)cc1 the results were aSyn 5UTR act -96*.
`O=[N+]([O-])c1ccc2nc(-c3ccc(Cl)cc3)[nH]c2c1` gave aSyn 5UTR act -221*.
c1ccc(-c2cn3c4c(sc3n2)CCCC4)cc1 was read as aSyn 5UTR act 117.
Screening Cc1nc(SCC(=O)Nc2nc3ccccc3s2)c(C#N)c(C)c1C returned aSyn 5UTR act 100.
For O=C(/C=C/NCc1cccnc1)c1ccc(Br)cc1 the results were aSyn 5UTR act -66*.
O=C(Nc1ccc(Cl)cc1)Nc1ccc(-c2cnco2)cc1 was read as aSyn 5UTR act -85*.
For O=C(O)c1ccc(NNC(=S)Nc2cc(C(F)(F)F)ccc2Cl)cc1 the results were aSyn 5UTR act -141*.
NC(=O)c1ccccc1NC(=O)/C=C/c1ccccc1 was read as aSyn 5UTR act -116*.
For Cc1ccc(C)c(OCc2nc3ccccc3[nH]2)c1 the results were aSyn 5UTR act -113*.
For Cc1cc(C)nc(Nc2n[nH]c(-c3ccccc3C)n2)n1 the results were aSyn 5UTR act -136*.
Screening O=C(NCCc1c[nH]c2ccccc12)c1ccc(Cl)cc1 returned aSyn 5UTR act -221*.
For CCOC(=O)N/N=C\c1ccc(OC/C=C/c2ccccc2)cc1 the results were aSyn 5UTR act -73*.
CCc1nnc(NC(=O)CSc2ccc(-c3nc4ccccc4[nH]3)cn2)s1 was read as aSyn 5UTR act -187*.
CN(C)c1ccc(N/C=C/C(=O)C(C)(C)C)cc1 was read as aSyn 5UTR act -78*.
`CCOc1ccc(-c2cc(C(=O)N3CCN(c4ccccn4)CC3)c3ccccc3n2)cc1` gave aSyn 5UTR act -68*.
`COc1ccc2oc(=O)c(C(=O)Nc3cccc(C(C)=O)c3)cc2c1` gave aSyn 5UTR act -82*.
Screening c1ccc(-c2ccc(SCc3cccnc3)nn2)nc1 returned aSyn 5UTR act -75*.
`O=C(Nc1ccc(OC(F)(F)F)cc1)c1ccc2nc[nH]c2c1` gave aSyn 5UTR act -64*.
For O=C(CCl)Nc1ccccc1C(=O)Nc1ccc2c(c1)OCO2 the results were aSyn 5UTR act -87*.
For Cc1cccc(C(=O)NCC(=O)OCC(=O)c2cc(C)n(CC3CCCO3)c2C)c1 (stereo not drawn) the results were aSyn 5UTR act -102*.
Screening CCOC(=O)CN1C(=O)S/C(=C/c2cc(C)n(C)c2C)C1=O returned aSyn 5UTR act -177*.
`O=C(NCC1COc2ccccc2O1)c1ccccc1` (stereo not drawn) gave aSyn 5UTR act -137*.
O=C(CSc1nnc(-c2ccc(O)cc2)o1)N1CCOCC1 was read as aSyn 5UTR act -77*.
For Cc1nc(C(F)(F)F)ccc1C(=O)NCC(O)c1ccccc1 (stereo not drawn) the results were aSyn 5UTR act -67*.
For COc1ccc(CCNC(=O)C2CC(c3cccc([N+](=O)[O-])c3)=NO2)cc1 (stereo not drawn) the results were aSyn 5UTR act -112*.
For CN(C)CCCN(C(=O)C1=COCCO1)c1nc2ccc(Br)cc2s1 the results were aSyn 5UTR act -63*.
For COc1ccc(/C=C/c2cc(-c3ccc(C)cc3)o[n+]2C)cc1 the results were aSyn 5UTR act 89.
Screening Cc1ccc(NC(=S)Nc2ccc(OC(F)F)c(Cl)c2)cc1F returned aSyn 5UTR act -105*.
Screening COc1ccccc1-n1cnc(N)c1C(=O)c1ccccc1 returned aSyn 5UTR act -153*.
For COc1cccc(NC(=O)CCC(=O)Nc2ccc3nc(N4CCOCC4)cc(C)c3c2)c1 the results were aSyn 5UTR act -149*.
`O=C(CSc1ccccc1)Nc1ccc2c(c1)OCO2` gave aSyn 5UTR act -125*.
`[O-]/C(=C(\C(=S)Nc1ccc(SC(F)F)cc1)[n+]1ccccc1)c1ccc(Cl)cc1Cl` gave aSyn 5UTR act -72*.
For CC1CCc2nc(NC(=O)C3CC3)sc2C1 (stereo not drawn) the results were aSyn 5UTR act -138*.
Screening COCCCNC(=S)N/N=C/c1ccc(N(C)C)cc1Cl returned aSyn 5UTR act -107*.
COc1cc(/C=C(/C#N)C(=O)Nc2ccccc2)c(Br)cc1OCc1ccc(C(=O)O)cc1 was read as aSyn 5UTR act -67*.
COc1ccc(/C=N/Nc2nccnc2Cl)c(OC)c1 was read as aSyn 5UTR act -111*.
Screening Oc1ccc2ccccc2c1/C=N/Nc1nnc(-c2ncc[nH]2)c2ccccc12 returned aSyn 5UTR act 102.
Screening O=C(NCCc1c[nH]c2ccccc12)c1ccc2c(c1)OCO2 returned aSyn 5UTR act -142*.
`CC(=O)c1c(C)[nH]c(C(=O)Nc2ccc(Cl)cc2)c1C` gave aSyn 5UTR act -195*.
CC(=O)c1ccc(NCC2COc3ccccc3O2)c([N+](=O)[O-])c1 (stereo not drawn) was read as aSyn 5UTR act -179*.
For Oc1ccc(CN2CCC(Cc3ccccc3)CC2)c2cccnc12 the results were aSyn 5UTR act 105.
COc1ccc(-c2nn(-c3ccccc3)cc2C(=O)NC(=S)NNC(=O)c2ccncc2)cc1 was read as aSyn 5UTR act 73.
